High-throughput results from PubChem.
In the library only some 3.3% were active in any assay of this set; here they are far more common.
SSB-PriA inh: K. pneumoniae PriA-SSBct interaction inhibition | AlphaScreen SSBct-PriA binding, biotinylated peptide | AID 1272365 | hit rate 0.6% among 430,000 | inhibition, % at 33 µM; in the data active means inhibition mostly above about 37%, no sharp cut-off; inactive means mostly below about 20%;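 further: plate controls were negative control peptide for no effect and reference peptide for full effect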
Anthrax LF prot: anthrax lethal factor protease inhibition; inhibition, % at 10 µM; hit rate 0.12% among 360,000; AID 588501; P15917; multiplex microsphere protease cleavage assay, LF; further: plate controls were buffer without enzyme for full effect and enzyme alone for no effect
Target sequence (P15917 whole entry, looked up): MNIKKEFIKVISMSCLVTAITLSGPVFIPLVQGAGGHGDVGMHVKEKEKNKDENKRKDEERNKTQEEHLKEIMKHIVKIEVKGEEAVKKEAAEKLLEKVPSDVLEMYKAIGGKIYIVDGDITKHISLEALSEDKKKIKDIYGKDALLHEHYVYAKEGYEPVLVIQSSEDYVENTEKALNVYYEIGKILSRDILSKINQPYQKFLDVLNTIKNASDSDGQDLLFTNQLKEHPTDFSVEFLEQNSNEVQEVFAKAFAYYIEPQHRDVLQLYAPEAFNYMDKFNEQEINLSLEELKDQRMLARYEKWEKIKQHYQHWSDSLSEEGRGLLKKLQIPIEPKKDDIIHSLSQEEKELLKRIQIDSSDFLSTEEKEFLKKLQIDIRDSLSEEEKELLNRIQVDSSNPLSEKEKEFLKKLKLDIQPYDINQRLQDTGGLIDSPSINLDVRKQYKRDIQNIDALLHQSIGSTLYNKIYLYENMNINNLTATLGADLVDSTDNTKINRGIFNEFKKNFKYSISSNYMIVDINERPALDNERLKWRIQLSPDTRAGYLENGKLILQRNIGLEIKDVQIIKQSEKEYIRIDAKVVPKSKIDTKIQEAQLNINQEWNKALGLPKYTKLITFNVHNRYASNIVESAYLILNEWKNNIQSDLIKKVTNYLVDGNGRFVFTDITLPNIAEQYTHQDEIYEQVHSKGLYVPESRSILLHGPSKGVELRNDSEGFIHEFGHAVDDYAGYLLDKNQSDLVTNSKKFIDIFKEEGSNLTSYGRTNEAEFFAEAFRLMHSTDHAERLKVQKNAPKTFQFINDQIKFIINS
BoNT-A LC inh2: blocks Botulinum neurotoxin A light chain protease; AID 588499; multiplex microsphere protease substrate cleavage, flow cytometry; inhibition, % at 10 µM; hit rate 0.17% among 360,000; further: plate controls were buffer without enzyme for full effect and enzyme alone for no effect
BoNT F protease: BoNT F light chain protease inhibition; AID 588497; inhibition, % at 10 µM; Multiplex microsphere protease cleavage assay, flow cytometry; hit rate 0.22% among 360,000; in the data active means inhibition above about 35%, passing the limit was not always enough; inconclusive means no clear call, values can overlap the other calls; further: plate controls were buffer without enzyme for full effect and enzyme alone for no effect
Autofluor counter: compound fluorescence in toxin protease inhibitor counterscreen | hit rate 3.1% among 360,000 | fluorescence intensity (no concentration beside the values) | compound autofluorescence counterscreen, microsphere flow cytometry; stronger effect = higher value; in the data active means fluorescence intensity above about 16000; inconclusive means no clear call, values can overlap the other calls
MazEF act: increases E. coli MazEF RNase cleavage of RNA | activation, % at 20 µM | hit rate 0.32% among 350,000 | FAM/BHQ RNA-DNA oligo cleavage fluorescence, 5 h; in the data active means activation above about 50%
The depositor's hits bear a star; i = inactive; ? = inconclusive; nt = not tested or not shown. Unless noted, no stated cut-off is given here; in the data, active means inhibition above about 30%; inconclusive means no clear call, values can overlap the other calls; inactive means below that.

SMILES | SSB-PriA inh | Anthrax LF prot | BoNT-A LC inh2 | BoNT F protease | Autofluor counter | MazEF act
Cc1cc(C)n(CC(=O)O)c(=O)n1 | -9.0 | nt | nt | nt | nt | nt
COc1ccc(Cn2c(O)c(N=O)c3ccccc32)cc1 | 8.0 | nt | nt | nt | nt | nt
CC(=NNc1ncc(Cl)cc1Cl)c1ccccn1 | 46.9* | nt | nt | nt | nt | nt
COc1cc(-c2noc(-c3scc(-c4cccc(C)c4)c3-n3cccc3)n2)ccc1OC(C)C | -18.0 | nt | nt | nt | nt | nt
O=S(=O)(c1ccccc1F)N1CCN(c2ccc3nnc(-c4ccco4)n3n2)CC1 | 1.0 | nt | nt | nt | nt | nt
O=C(CN1CCOC1=O)N1CCS[C@H](c2ccccc2)CC1 | -1.0 | nt | nt | nt | nt | nt
COc1cc2nc(SCC(=O)NCc3ccco3)n(Cc3ccc(Cl)cc3)c(=O)c2cc1OC | -16.6 | -2.1 | ? | -2.2 | 23649* | -11.6
O=C(CC1SCCNC1=O)Nc1ccc(F)c(Cl)c1 (configuration not stated) | -10.1 | -2.2 | 0.7 | 0.9 | 3510 | -4.3
Cc1cc(C(=O)NC2CC(O)C(CO)C2)c(C)o1 (configuration not stated) | -9.0 | nt | nt | nt | nt | nt
Oc1ccc(-c2nc(-c3ccc4sc5ccccc5c4c3)c(-c3ccccc3)[nH]2)cc1O | 7.0 | nt | nt | nt | nt | nt
CCOC(=O)Nc1ccc(S(=O)(=O)N2CCOCC2)cc1 | 4.6 | -0.5 | 0.6 | 4.0 | 10202 | -1.3
O=C(/C=C/c1c(Cl)cccc1Cl)Nc1ccncc1 | -19.2 | -0.4 | 0.4 | 0.2 | 20186* | 10.5
CCCN1CCCc2cc(CCNS(=O)(=O)c3ccc(OCC)c(C)c3)ccc21 | 56.0* | nt | nt | nt | nt | nt
COC(=O)c1ccc(Oc2nc(Nc3ccc(C)c(C)c3)nc(N(C)C)n2)cc1 | -14.9 | -4.2 | -3.2 | -7.2 | 24525* | -0.2
COc1cccc(/C=N/n2c(CO)nc3ccccc32)c1OC | nt | 1.0 | ? | 5.7 | 21345* | 6.4
CCN1/C(=C/C=C/c2oc3ccc(-c4ccccc4)cc3[n+]2CC)Oc2ccc(-c3ccccc3)cc21 | -0.3 | -100.5 | 43.1* | -149.4 | 70271* | nt
O=C(Cn1cc([N+](=O)[O-])cn1)Nc1ccn(Cc2c(F)c(F)cc(F)c2F)n1 | -3.0 | -1.6 | ? | 2.7 | 23297* | 7.8
Cc1cn2c(N)c(C=C3C=C(Cl)C(=O)C(Cl)=C3)c(=O)nc2s1 | -15.8 | 32.2* | 22.8 | 140.8* | 26112* | 37.2
O=C(C1=C(O)C(=O)N(CCN2CCOCC2)C1c1cccnc1)c1cc2ccccc2o1 (configuration not stated) | -9.7 | -2.9 | -1.0 | -4.0 | 19706* | -10.5
Cc1cc(F)ccc1S(=O)(=O)N1CCc2nc3ccc(F)cn3c(=O)c2C1 | -5.0 | nt | nt | nt | nt | nt
COc1ccc(-c2ccc(NC(=O)c3sc(-c4ccccc4)nc3C)cc2)nn1 | -6.0 | nt | nt | nt | nt | nt
COc1ccc2nc(-c3ccc(C)c(NC(=O)c4ccc(C(F)(F)F)cc4)c3)cn2n1 | -11.0 | nt | nt | nt | nt | nt
COc1cccc(N2CCN(C3CC(=O)N(c4ccc(Cl)c(Cl)c4)C3=O)CC2)c1 (configuration not stated) | 9.2 | -5.7 | -0.8 | -6.4 | 4291 | 2.6
CC(C)CCOC(=O)C1C(c2ccccc2)C(C(=O)O)C1c1ccccc1 (configuration not stated) | -5.0 | 0.2 | -2.6 | -3.0 | 25168* | -3.4
O=c1c(O)c(-c2cccs2)oc2ccccc12 | -30.8 | 0.9 | 31.4* | 2.8 | 7327 | -2.9
SMILES | SSB-PriA inh | Anthrax LF prot | BoNT-A LC inh2 | BoNT F protease | Autofluor counter | MazEF act
CC(C)S(=O)(=O)c1ccc(CC(=O)N2CCC(c3nnc(-c4ccco4)s3)CC2)cc1 | 2.0 | nt | nt | nt | nt | nt
NC(=O)c1c(NC(=O)C2COc3ccccc3O2)sc2c1CCN(Cc1ccccc1)C2 (configuration not stated) | -1.8 | -3.0 | -0.5 | -1.6 | 4073 | 257.9*
Cc1nn(-c2ccccc2)c(N2CCCC2)c1C=NNc1ccc(S(N)(=O)=O)cc1[N+](=O)[O-] | 79.8* | nt | nt | nt | nt | nt
O=C(NCCCc1ccccc1)NCC1(c2ccc(F)cc2)CC1 | 15.0 | nt | nt | nt | nt | nt
COc1ccccc1CNC(=O)COC(=O)c1cnccn1 | -4.7 | -4.7 | -0.5 | 4.0 | 3196 | -17.4
CS(=O)(=O)N1CCN(C(=O)c2c(F)cccc2F)CC1 | -7.1 | -0.7 | -1.4 | -2.8 | 23941* | -3.0
CCc1c(C)nc2ncnn2c1Nc1ccc(C(C)=O)cc1 | -7.1 | 0.6 | -0.5 | 1.1 | 3244 | -7.4
CC1(C)NC(=O)N(CC(O)CN2C(=O)NC(C)(C)C2=O)C1=O | -5.3 | -1.9 | -0.2 | 0.1 | 23204* | 7.0
CCOc1ccc2ccccc2c1C(=O)N1CCN(Cc2ccsc2)CC1 | 16.0 | nt | nt | nt | nt | nt
COC(=O)c1cc(C(=O)Nc2ccc(C)cn2)cc([N+](=O)[O-])c1 | 4.4 | 1.7 | ? | -2.2 | 22666* | 1.5
Nc1nc(CN2CCN(c3ccccn3)CC2)nc(Nc2ccc(F)cc2)n1 | 15.2 | -2.3 | -0.1 | -0.9 | 16591* | 8.6
CN(CC(=O)O/N=C(\N)c1ccccn1)S(=O)(=O)c1ccccc1 | i | -4.9 | 2.6 | 1.3 | 19036* | 4.6
CN(N=Cc1c[nH]c2ccccc12)c1cnn(-c2ccc(F)c(Cl)c2)c(=O)c1Cl | 6.9 | nt | nt | nt | nt | nt
Cc1ccc(N2C(=O)CSC2c2c(F)cccc2Cl)cc1 (configuration not stated) | -15.4 | -10.8 | ? | 13.1 | 17035* | -8.7
COc1cccc(C(=O)Nc2ccc(S(=O)(=O)N3CCN(C)CC3)cc2)c1 | -12.5 | -5.8 | 1.8 | -13.0 | 3250 | 6.2
CCN1C(=O)C(C)(C)COc2ccc(NS(=O)(=O)c3ccc(C)cc3)cc21 | -5.0 | nt | nt | nt | nt | nt
O=c1c(-c2cc3ccccc3o2)[n+]([O-])c2ccccc2n1OCc1ccccn1 | -10.9 | 10.4 | 8.5 | 2.6 | 9112 | 119.4*
Cc1ccc(-c2csc3nnc(SCC(=O)NCc4ccc5c(c4)OCO5)n23)cc1 | -2.0 | -0.8 | -2.0 | -15.3 | 11448 | -4.3
Cc1cc(C(=O)CSc2cccc[n+]2[O-])c(C)n1-c1ccccc1 | 2.8 | -4.4 | 0.3 | -5.6 | 5003 | -7.5
COc1ccc(CCNC(=O)CCCN2C(=O)c3ccccc3C2=O)cc1OC | 2.9 | -3.0 | -0.3 | -2.9 | 12573 | 5.2
O=S(=O)(NCC#CCN1CCCC1)c1cccc(Cl)c1 | -23.0 | nt | nt | nt | nt | nt
CC(OC(=O)C1CCCO1)C(=O)NC1CCCC1 (configuration not stated) | -23.3 | 0.2 | 0.8 | -2.1 | 19071* | -5.6
C=CCOc1ccccc1C=c1sc2nc(-c3oc4ccccc4c3C)nn2c1=O | -11.4 | nt | nt | nt | nt | nt
O=C(NS(=O)(=O)c1cccs1)c1ccccc1Cl | 6.0 | nt | nt | nt | nt | nt
Cc1cc(NC(=O)c2nn3cccnc3c2Cl)no1 | -16.9 | -2.0 | -3.9 | -5.7 | 21821* | 6.7
O=C1C(Cl)=C(NCCc2ccccc2)C(=O)N1CCc1ccccc1 | -17.1 | -2.6 | 1.2 | -7.5 | 4587 | 69.7*
COc1ccc(OC)c(N=c2oc3c(OC)cccc3cc2C(=O)NCc2ccco2)c1 | 9.3 | -4.2 | -0.5 | -6.1 | 16799* | 75.5*
C=CCN(CC=C)Cc1c(C)[nH]c2c(C)c(C)ccc2c1=O | -12.9 | 6.1 | 3.1 | 30.3 | 4535 | 7.8
